Results from PubChem BioAssay AID431 (Sanford-Burnham Center for Chemical Genomics, 2006).
Hit rate of the full screen: of about 63,000 compounds, about 1,100 (1.7%) were called active.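 The calls were made as follows: active = compounds whose percent cytotoxicity in the single-dose primary screen, scaled between solvent and toxic-drug controls, exceeds 50; inactive = the rest.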 The entries come from a sample that favours actives as a whole. Measured potencies and affinities stand elsewhere.

assay: cytotoxicity in KRAS-transformed pancreatic duct cells, primary screen, cell-based, fluorescence, HTS (AID 431); conditions: HPDE-C7K KRASV12 cells, Alamar Blue viability, 48 h; at 10 µM; stronger effect = higher value;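 also: 0% = DMSO solvent wells and 100% = doxorubicin-treated wells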

Compound | cytotoxicity
OCCN1CCN(c2ncnc3c2sc2nc(N4CCOCC4)c4c(c23)CCC4)CC1 | 39.9% (inactive)
O=C(O)c1c(-c2ccccc2)c2oc3ccccc3c2[nH]c1=O | 81.6% (active)
CCN1CCN(CC(=O)n2c3c(c4ccccc42)CC(C)CC3)CC1 (centres undefined) | 16.2% (inactive)
Cc1cccc(S(=O)(=O)c2c(N)n(/N=C/c3ccco3)c3nc4ccccc4nc23)c1 | 17.6% (inactive)
COc1cc(-c2nnc(-c3ccc(S(=O)(=O)c4ccccc4)cc3)o2)cc(OC)c1OC | -1.1% (inactive)
CCNC(=O)c1cc2c(=O)n3cccc(C)c3nc2n(CCc2ccccc2)c1=N | 66.8% (active)
Cn1nc(-c2ccc(Cl)cc2)c2cc(C(=O)NCCCN3CCOCC3)sc21 | 9.2% (inactive)
Cc1nnc(NC(=O)c2ccc(S(=O)(=O)N3CCCCCC3)cc2)o1 | 6.5% (inactive)
Cc1cccc(OCC(=O)OCC(=O)c2c(N)n(C)c(=O)n(C)c2=O)c1 | 3% (inactive)
CCC(=O)O[C@@H]1CC(=O)O[C@H](C)CC=CC=C[C@@H](O)[C@H](C)C[C@H](CC=O)[C@H](O[C@H]2O[C@H](C)[C@@H](O[C@H]3C[C@@](C)(O)[C@@H](OC(=O)CC)[C@H](C)O3)[C@H](N(C)C)[C@H]2O)[C@H]1OC | -0.4% (inactive)
O=C(CCCOc1ccc(Cl)cc1Cl)N1CCN(c2ccccn2)CC1 | 1.2% (inactive)
CCCCOc1ccccc1-c1cc(C(=O)O)[nH]n1 | -9.2% (inactive)
Cc1csc(NC(=O)C2CCN(C(=O)CSc3nnc(C)n3Cc3ccccc3)CC2)n1 | -14% (inactive)
CN(C(=O)c1ccc2c(=O)n3c(nc2c1)CCCCC3)c1ccccc1 | -5.5% (inactive)
O=C(c1ccc(Cn2cc(Br)cn2)cc1)N1CCN(c2ccccc2)CC1 | 54.2% (active)
CC1(C)Cc2c(c(N3CCOCC3)nc3sc(C(=O)N4CCCCC4)c(N)c23)CO1 | -5.9% (inactive)
COc1cc(NC(=O)Nc2ccccc2OC)c(OC)cc1NC(=O)CN1CCCCC1 | 48.5% (inactive)
N#CC1=C2SCC(O)(c3ccccc3)N2C(=O)CC1c1ccccc1 (centres undefined) | 65.7% (active)
COC(=O)c1ccc(CN2C(=O)NC3(CCCCC3C)C2=O)o1 (centres undefined) | 3.4% (inactive)
CCN(CC(=O)Nc1ccc2c(c1)OCCO2)Cc1cc(=O)oc2c(C)c(C)ccc12 | 9.3% (inactive)
COc1cccc(C(=O)/C=C/Nc2cc(C)ccc2O)c1 | 69.1% (active)
COc1ccccc1NC(=O)CN1CCN(CC(=O)Nc2ccc(F)cc2)CC1 | 11.3% (inactive)
CC1(C)COCN1S(=O)(=O)c1ccc(C(=O)Nc2nnc(-c3ccc(Cl)s3)o2)cc1 | 93.6% (active)
O=C(Nc1sc2c(c1C(=O)O)CCC2)c1cccs1 | 5.8% (inactive)
Cc1[nH]c(=S)[nH]c(=O)c1Cc1ccccc1 | -7.5% (inactive)

Compound | cytotoxicity
COc1ccc(N2CCN(C(=O)CN=C3NS(=O)(=O)C(c4ccc(C)cc4)=C3C)CC2)cc1 | -1.4% (inactive)
Cc1ccc(-c2cc(-c3ccc(C)o3)nc(N)c2C#N)cc1 | -2.5% (inactive)
COc1ccc(-c2nc(-c3cccs3)c(-c3cccs3)[nH]2)cc1O | 76.5% (active)
CCOc1cc(C2C(C#N)=C(N)OC3CCCC(=O)C32)ccc1OCCN1CCOCC1 (centres undefined) | -27% (inactive)
O=C(NCc1ccccn1)C1CCN(S(=O)(=O)c2cccs2)CC1 | -6.5% (inactive)
CCOC(=O)N1CCN(C(=O)Nc2ccc(Cl)cc2Cl)CC1 | 0.2% (inactive)
COc1ccccc1C(=O)Nc1ccc(S(=O)(=O)Nc2cc(C)on2)cc1 | 3.1% (inactive)
Brc1ccc2ncnc(Nc3ccc(N4CCOCC4)cc3)c2c1 | -4.9% (inactive)
COc1ccc(OCCCC(=O)Nc2ccc3c(c2)OCCO3)cc1 | 12.2% (inactive)
C=CCNc1nc(-c2cccc(OC)c2O)nc2ccccc12 | -8.3% (inactive)
O=C(NCC(=O)N(Cc1ccccc1)C(C(=O)NC1CCCC1)c1ccco1)c1ccco1 (centres undefined) | -6.1% (inactive)
C/C(CC1(O)/C(=N/O)CCc2nonc21)=N\O (centres undefined) | -0.9% (inactive)
c1nc(N2CCN(Cc3ccc4c(c3)OCO4)CC2)c2[nH]cnc2n1 | -0.7% (inactive)
Cc1sc(NC(=O)c2ccco2)c(C(c2ccncc2)N2CCOCC2)c1C (centres undefined) | -8.8% (inactive)
Cc1cc(NC(=O)CSc2nc3c(c(=O)n2-c2ccccc2)SC(C)C3)no1 (centres undefined) | 5.9% (inactive)
COCc1cc(=O)[nH]c(Nc2nc(C)c3ccc(C)cc3n2)n1 | 2.4% (inactive)
COC(=O)Nc1ccc(Oc2ccccc2)cc1 | -4.1% (inactive)
COC(=O)c1c(C)oc(C)c(C(=O)OC)c1=O | 0.6% (inactive)
COc1ccc(C2CC(=O)c3c([nH]c(C(=O)OC(C)C)c3C)C2)cc1OC (centres undefined) | -16.2% (inactive)
Oc1ccc(CNc2ccc(F)cc2)c2cccnc12 | 53.3% (active)
O=C(Nc1ccc2c(c1)oc1ccccc12)c1cccnc1 | 53.2% (active)
Cc1cc(NC(=O)c2cc3n(n2)C(C(F)(F)F)CC(c2ccc(Cl)c(Cl)c2)N3)no1 (centres undefined) | 14.7% (inactive)
CC1=C(C)C(=O)NC(Nc2nc(C)c3cc(C)cc(C)c3n2)N1 (centres undefined) | 90.8% (active)
CCOc1ccc(NS(=O)(=O)c2ccc3[nH]c(=O)oc3c2)cc1 | 11.8% (inactive)
COc1ccc(-n2nnnc2SCC(N)=O)cc1 | -7.1% (inactive)

Compound | cytotoxicity
O=C(Cc1ccc2c(c1)OCCO2)c1c(O)cc(O)cc1O | 62.7% (active)
Cc1cc(NC(=O)c2cc(-c3cccnc3)nc3c(C)c(C)ccc23)no1 | 8.8% (inactive)
COc1ccccc1CCC(=O)Nc1nc2ccccc2[nH]1 | 3.7% (inactive)
CC(=O)Nc1cc2c(cc1C(=O)C(C)C)OCCO2 | -0.7% (inactive)
COc1ccc(CC(=O)Nc2c3c(nn2-c2cccc(C)c2C)CS(=O)C3)cc1OC (centres undefined) | 0.8% (inactive)
CCOc1ccc(N(CC(=O)NC2CCCC2)S(=O)(=O)c2c(C)noc2C)cc1 | 4.7% (inactive)
Cc1cccc(C)c1-n1nnnc1S(=O)(=O)Cc1ccccc1Cl | -1.5% (inactive)
COc1ccc(OC)c(C2CC(=O)c3c([nH]c(C(=O)OC(C)C)c3C)C2)c1 (centres undefined) | 51.6% (active)
O=S(=O)(Nc1cccc(-c2nc3cccnc3s2)c1)c1ccc2c(c1)OCCO2 | 50.4% (active)
Cc1cccc(C)c1NC(=O)CSc1nnc(Cn2nnc(-c3ccccc3)n2)n1-c1ccccc1 | -8.4% (inactive)
CCC(=O)NCCC(c1ccco1)c1ccccc1OC (centres undefined) | -5.9% (inactive)
CN(C)c1ccc2c(c1)OC(N)=C(C#N)C2c1cccc(F)c1 (centres undefined) | 55.5% (active)
CSc1cccc(NC(=O)CSc2nc3ccccc3o2)c1 | -18.9% (inactive)
C=CCn1c(=O)c(C(=O)Nc2ccccc2C(=O)OCC)c(O)c2ccccc21 | -8.6% (inactive)
O=c1oc2ccc3ccccc3c2cc1-c1nnc(-c2ccccc2)o1 | -4.9% (inactive)
Cc1nnc(NC(=O)C2CCN(c3cnccn3)CC2)s1 | -12.6% (inactive)
CCOC(=O)c1ccc(N=c2sc(C(=O)OC)cc(=O)n2C2CC2)cc1 | 14.1% (inactive)
Cc1ccc(C)c(S(=O)(=O)NCc2cccnc2)c1 | 52% (active)
CCc1nnc(NC(=O)c2ccc(S(=O)(=O)N(CC(C)C)CC(C)C)cc2)o1 | 47.6% (inactive)
COCCN(C(=O)CCC(=O)Nc1cccnc1)C(C(=O)NC1CCCCC1)c1ccccc1 (centres undefined) | -2.1% (inactive)
COc1ccccc1NC(=O)c1ccc(Cl)c(S(=O)(=O)N2CCOCC2)c1 | -3.3% (inactive)
CC(C)=C(C#N)c1nc2ccccc2s1 | -11.4% (inactive)
O=C1C(Cl)=C(NCC2CCCO2)C(=O)N1CCc1ccccc1 (centres undefined) | -4.3% (inactive)
O=C(Cc1cccs1)Nc1nc2ccccc2s1 | 2.2% (inactive)
CCOC(=O)C1=C(CSc2nc(-c3ccncc3)ccc2C#N)OC(N)=C(C#N)C1c1cccnc1 (centres undefined) | 20% (inactive)

Compound | cytotoxicity
O=C(CSc1nc(-c2ccccc2)cc(=O)[nH]1)N1CCOCC1 | 8.9% (inactive)
CC(C)c1ccc(Nc2nc(NCc3ccco3)nc(N3CCOCC3)n2)cc1 | 35.8% (inactive)
Cc1ccc(-c2cc(C(=O)N3CCN(c4ncccn4)CC3)c3ccccc3n2)cc1 | 58.8% (active)
CCOC(=O)c1c(C)oc2c1c(/C=N/c1ccccn1)c(O)c1ccccc12 | 4.3% (inactive)
CCCn1c(N)c(C(=O)CSc2nnc(-c3ccco3)n2Cc2ccccc2)c(=O)[nH]c1=O | -9.1% (inactive)
Cn1c(C(=O)NCCc2c[nH]c3ccccc23)cc2sccc21 | 6.9% (inactive)
Fc1ccccc1-c1nc(NCCCN2CCOCC2)c2ccccc2n1 | 11.7% (inactive)
Nc1c(Br)cc(Br)c(N2CCCC2=O)c1Br | 0.5% (inactive)
Cc1occc1C(=O)Nc1cccc(C(=O)NCc2ccccc2)c1 | -17.7% (inactive)
CCOC(=O)C1=C(C)NC(SCC(=O)Nc2cc(C)on2)=C(C#N)C1c1cccs1 (centres undefined) | 32.3% (inactive)
NC1=NC(c2ccccc2Cl)n2c(nc3ccccc32)N1 (centres undefined) | 0.6% (inactive)
Cc1ccc(Cn2c(-n3nc(C)cc3C)nc3c2c(=O)[nH]c(=O)n3C)cc1 | 5% (inactive)
COc1ccc(-c2nnc(SCc3ccccc3)n2N)cc1 | -12.1% (inactive)
O=C(c1ccco1)[C@@H]1[C@@H]2C(=O)N(c3ccc(F)cc3)C(=O)[C@@H]2C2c3ccccc3C=CN21 (some centres undefined) | 6.6% (inactive)
N=c1c(C(=O)NCc2ccc(F)cc2)cc2c(=O)n3ccccc3nc2n1Cc1ccco1 | -3.9% (inactive)
O=C(Nc1ccccc1N1CCN(C(=O)c2ccc(Cl)cc2)CC1)c1cc2ccccc2o1 | 13.1% (inactive)
COc1cccc(C2CC(=O)Nc3cc4c(cc32)OCCO4)c1OC(C)C (centres undefined) | 34.4% (inactive)
COc1cc(OC)cc(C(=O)NCc2n[nH]c(=S)n2-c2ccccc2)c1 | -3.1% (inactive)
Cc1cc(C(=O)Nc2sc(C)c(C)c2C#N)no1 | -0.7% (inactive)
CC(=O)N1CC=C2C(C#N)=C(N)C(C#N)(C#N)[C@H](c3ccoc3)[C@H]2C1 | 13.2% (inactive)
COc1ccc(COC(=O)c2ccc(N3CCCC3=O)cc2)cc1F | 0.9% (inactive)
CN(C)C=C1C(=O)c2ccccc2C1=O | 48% (inactive)
COc1ccccc1N1CCN(Cc2ccc(OC)c(OC)c2OC)CC1 | -15.5% (inactive)
CCc1nnc(NC(=O)CN2CCN(c3ccccc3OC)CC2)s1 | -2.9% (inactive)
